Results from PMC7862700, “An all-to-all approach to the identification of sequence-specific readers for epigenetic DNA modifications on cytosine”.

Key:
Experiment in all cases: DAPPL (digital affinity profiling via proximity ligation, sequencing); 10 mM Tris-HCl pH 7.5, 50 mM NaCl, 1 mM DTT, 4% glycerol, room temperature, 30 min; GST-TFs on glutathione beads, 16-mer random dsDNA library, 0.1% formaldehyde crosslink after washing; high values mean tight binding
Conditions in all cases: protein: recombinant; tags: N-terminal GST; dsDNA, one strand shown
FLI1 = molecular target: T1, FLI1 (Homo sapiens, UniProt Q01543 1-452)
T1 sequence: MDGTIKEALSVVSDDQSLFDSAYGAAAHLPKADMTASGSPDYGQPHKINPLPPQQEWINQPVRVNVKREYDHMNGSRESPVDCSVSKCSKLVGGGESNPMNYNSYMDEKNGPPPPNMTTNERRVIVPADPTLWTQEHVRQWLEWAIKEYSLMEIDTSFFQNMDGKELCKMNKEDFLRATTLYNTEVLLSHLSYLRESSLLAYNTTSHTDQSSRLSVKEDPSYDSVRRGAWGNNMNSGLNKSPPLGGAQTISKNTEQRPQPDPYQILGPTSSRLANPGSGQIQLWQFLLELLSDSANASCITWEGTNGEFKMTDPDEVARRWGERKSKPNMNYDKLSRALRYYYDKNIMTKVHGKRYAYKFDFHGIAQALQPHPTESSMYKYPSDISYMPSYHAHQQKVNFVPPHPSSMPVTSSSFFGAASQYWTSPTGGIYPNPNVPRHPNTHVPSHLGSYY
In short: (§1)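 Binding signal is each hexamer's read frequency for a factor divided by its frequency in the tag-only sample. The factors were GST-fused human transcription factors from yeast, captured on glutathione beads, DNA-barcoded and pooled with that sample. Pools were incubated with 200 nmole of a random double-stranded 16-mer DNA library in Tris/NaCl/DTT/glycerol buffer at room temperature for 30 min, then washed, crosslinked with 0.1% formaldehyde, proximity-ligated with BsaI/T4 ligase (1 h, 37 °C), PCR-amplified and sequenced on an Illumina NextSeq500.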

ELK1 = molecular target: T2, ELK1 (Homo sapiens, UniProt P19419 1-428)
T2 sequence: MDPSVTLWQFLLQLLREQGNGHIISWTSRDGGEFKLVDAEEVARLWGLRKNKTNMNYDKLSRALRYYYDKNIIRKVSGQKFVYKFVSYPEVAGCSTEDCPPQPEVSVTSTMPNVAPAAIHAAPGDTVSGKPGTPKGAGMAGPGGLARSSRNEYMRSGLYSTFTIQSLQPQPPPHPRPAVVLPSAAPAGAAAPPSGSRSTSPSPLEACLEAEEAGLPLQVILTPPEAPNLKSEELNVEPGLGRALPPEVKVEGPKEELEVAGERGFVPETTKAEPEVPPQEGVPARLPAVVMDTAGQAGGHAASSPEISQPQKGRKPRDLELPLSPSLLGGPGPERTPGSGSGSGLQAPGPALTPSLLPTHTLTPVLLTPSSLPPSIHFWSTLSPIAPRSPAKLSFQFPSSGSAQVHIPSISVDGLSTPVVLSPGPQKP
In short: as §1

GABPA = molecular target: T3, GABPA (Homo sapiens, UniProt Q06546 1-454)
T3 sequence: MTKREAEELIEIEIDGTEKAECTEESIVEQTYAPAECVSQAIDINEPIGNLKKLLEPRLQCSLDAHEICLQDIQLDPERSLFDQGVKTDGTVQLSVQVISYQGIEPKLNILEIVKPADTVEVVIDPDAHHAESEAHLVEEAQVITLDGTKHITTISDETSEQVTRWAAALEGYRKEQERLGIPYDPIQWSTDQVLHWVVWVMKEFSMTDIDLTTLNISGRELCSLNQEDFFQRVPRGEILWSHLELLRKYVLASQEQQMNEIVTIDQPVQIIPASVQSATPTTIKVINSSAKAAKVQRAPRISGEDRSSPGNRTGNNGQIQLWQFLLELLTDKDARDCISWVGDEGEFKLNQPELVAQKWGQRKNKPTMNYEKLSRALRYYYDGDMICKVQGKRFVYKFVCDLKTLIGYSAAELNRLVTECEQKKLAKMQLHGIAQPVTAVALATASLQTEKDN
In short: as §1

ERG = molecular target: T4, ERG (Homo sapiens, UniProt P11308 1-479)
T4 sequence: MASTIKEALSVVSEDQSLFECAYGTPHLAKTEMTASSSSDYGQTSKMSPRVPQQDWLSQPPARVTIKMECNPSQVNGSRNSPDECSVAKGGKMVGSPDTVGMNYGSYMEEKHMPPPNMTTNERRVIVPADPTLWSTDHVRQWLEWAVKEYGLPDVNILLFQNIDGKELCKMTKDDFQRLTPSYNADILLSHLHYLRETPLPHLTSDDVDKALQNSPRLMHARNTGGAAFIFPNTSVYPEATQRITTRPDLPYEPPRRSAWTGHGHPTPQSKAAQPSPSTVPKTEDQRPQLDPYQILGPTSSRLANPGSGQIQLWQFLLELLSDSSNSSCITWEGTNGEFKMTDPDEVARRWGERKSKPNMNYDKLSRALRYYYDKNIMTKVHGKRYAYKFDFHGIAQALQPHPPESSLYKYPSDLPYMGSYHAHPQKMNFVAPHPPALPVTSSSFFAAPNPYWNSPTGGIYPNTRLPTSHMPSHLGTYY
In short: as §1

ELF1 = ELF1 (Homo sapiens, UniProt P32519 1-619)
In short: as §1

EHF = molecular target: T5, EHF (Homo sapiens, UniProt Q9NZC4 1-300)
T5 sequence: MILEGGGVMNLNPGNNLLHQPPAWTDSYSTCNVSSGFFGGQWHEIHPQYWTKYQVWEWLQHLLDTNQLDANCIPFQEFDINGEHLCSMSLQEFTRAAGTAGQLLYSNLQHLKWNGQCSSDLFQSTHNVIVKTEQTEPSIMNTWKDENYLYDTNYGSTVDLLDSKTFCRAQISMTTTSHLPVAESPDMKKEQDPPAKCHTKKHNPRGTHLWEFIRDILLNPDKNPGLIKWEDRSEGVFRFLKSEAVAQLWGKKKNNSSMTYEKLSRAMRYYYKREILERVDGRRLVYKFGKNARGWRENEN
In short: as §1

SPI1 = SPI1 (Homo sapiens, UniProt P17947 1-270)
In short: as §1

SPIB = SPIB (Homo sapiens, UniProt Q01892 1-262)
In short: as §1

ELK3 = molecular target: T6, ELK3 (Homo sapiens, UniProt P41970 1-407)
T6 sequence: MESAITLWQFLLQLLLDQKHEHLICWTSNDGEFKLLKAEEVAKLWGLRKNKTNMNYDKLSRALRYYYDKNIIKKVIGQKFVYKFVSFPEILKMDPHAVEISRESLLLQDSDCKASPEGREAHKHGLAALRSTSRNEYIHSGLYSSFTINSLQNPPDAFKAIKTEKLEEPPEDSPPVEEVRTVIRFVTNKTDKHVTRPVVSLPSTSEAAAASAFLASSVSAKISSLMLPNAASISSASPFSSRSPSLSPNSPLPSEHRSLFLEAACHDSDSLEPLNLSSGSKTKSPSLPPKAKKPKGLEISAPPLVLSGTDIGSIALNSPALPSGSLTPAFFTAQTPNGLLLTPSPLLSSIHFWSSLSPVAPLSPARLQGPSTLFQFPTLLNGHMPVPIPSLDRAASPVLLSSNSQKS
In short: as §1

Chain of SPIB (Q01892 whole entry): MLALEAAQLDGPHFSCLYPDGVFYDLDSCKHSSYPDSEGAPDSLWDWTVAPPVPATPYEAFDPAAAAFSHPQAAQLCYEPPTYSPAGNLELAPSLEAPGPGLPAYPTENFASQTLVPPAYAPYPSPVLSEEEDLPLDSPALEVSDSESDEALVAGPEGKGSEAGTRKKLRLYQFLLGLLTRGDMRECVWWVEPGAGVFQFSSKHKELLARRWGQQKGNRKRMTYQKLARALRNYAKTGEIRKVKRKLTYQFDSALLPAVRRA
Chain of ELF1 (P32519 whole entry): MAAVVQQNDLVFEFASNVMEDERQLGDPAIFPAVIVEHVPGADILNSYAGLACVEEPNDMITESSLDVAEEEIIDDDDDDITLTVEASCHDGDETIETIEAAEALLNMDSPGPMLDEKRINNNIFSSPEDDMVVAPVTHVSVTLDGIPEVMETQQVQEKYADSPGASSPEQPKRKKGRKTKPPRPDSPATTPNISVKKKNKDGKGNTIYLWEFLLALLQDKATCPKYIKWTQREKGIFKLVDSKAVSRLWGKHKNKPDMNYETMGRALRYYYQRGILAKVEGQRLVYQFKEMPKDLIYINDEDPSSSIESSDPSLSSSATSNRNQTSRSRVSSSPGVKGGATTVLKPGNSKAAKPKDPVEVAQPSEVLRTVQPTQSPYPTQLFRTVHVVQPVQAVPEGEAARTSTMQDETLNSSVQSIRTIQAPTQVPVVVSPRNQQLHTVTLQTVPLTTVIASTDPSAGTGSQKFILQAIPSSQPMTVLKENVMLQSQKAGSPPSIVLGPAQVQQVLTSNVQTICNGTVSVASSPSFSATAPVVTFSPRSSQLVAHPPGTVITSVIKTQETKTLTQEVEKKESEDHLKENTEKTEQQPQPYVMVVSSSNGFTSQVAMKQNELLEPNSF

Sequence | binding signal (FLI1) | binding signal (ELK1) | binding signal (GABPA) | binding signal (ERG) | binding signal (ELF1) | binding signal (EHF) | binding signal (SPI1) | binding signal (SPIB) | binding signal (ELK3)
GTCTTT | 1.28 fold enrichment (6-mer frequency, TF over GST control) | 1.21 fold enrichment (6-mer frequency, TF over GST control) | 1.35 fold enrichment (6-mer frequency, TF over GST control) | 1.15 fold enrichment (6-mer frequency, TF over GST control) | 1.26 fold enrichment (6-mer frequency, TF over GST control) | 1.2 fold enrichment (6-mer frequency, TF over GST control) | 1.38 fold enrichment (6-mer frequency, TF over GST control) | 1.23 fold enrichment (6-mer frequency, TF over GST control) | 1.34 fold enrichment (6-mer frequency, TF over GST control)
TTGTGC | 1.28 fold enrichment (6-mer frequency, TF over GST control) | 1.25 fold enrichment (6-mer frequency, TF over GST control) | 1.27 fold enrichment (6-mer frequency, TF over GST control) | 1.23 fold enrichment (6-mer frequency, TF over GST control) | 1.14 fold enrichment (6-mer frequency, TF over GST control) | 1.21 fold enrichment (6-mer frequency, TF over GST control) | 1.18 fold enrichment (6-mer frequency, TF over GST control) | 1.1 fold enrichment (6-mer frequency, TF over GST control) | 1.21 fold enrichment (6-mer frequency, TF over GST control)
TGCTCC | 1.53 fold enrichment (6-mer frequency, TF over GST control) | 1.41 fold enrichment (6-mer frequency, TF over GST control) | 1.45 fold enrichment (6-mer frequency, TF over GST control) | 1.37 fold enrichment (6-mer frequency, TF over GST control) | 1.31 fold enrichment (6-mer frequency, TF over GST control) | 1.46 fold enrichment (6-mer frequency, TF over GST control) | 1.38 fold enrichment (6-mer frequency, TF over GST control) | 1.41 fold enrichment (6-mer frequency, TF over GST control) | 1.38 fold enrichment (6-mer frequency, TF over GST control)
GCTTCG | 1.3 fold enrichment (6-mer frequency, TF over GST control) | 1.46 fold enrichment (6-mer frequency, TF over GST control) | 1.35 fold enrichment (6-mer frequency, TF over GST control) | 1.36 fold enrichment (6-mer frequency, TF over GST control) | 1.32 fold enrichment (6-mer frequency, TF over GST control) | 1.26 fold enrichment (6-mer frequency, TF over GST control) | 1.26 fold enrichment (6-mer frequency, TF over GST control) | 1.3 fold enrichment (6-mer frequency, TF over GST control) | 1.4 fold enrichment (6-mer frequency, TF over GST control)
TACCCT | 1.33 fold enrichment (6-mer frequency, TF over GST control) | 1.34 fold enrichment (6-mer frequency, TF over GST control) | 1.21 fold enrichment (6-mer frequency, TF over GST control) | 1.31 fold enrichment (6-mer frequency, TF over GST control) | 1.36 fold enrichment (6-mer frequency, TF over GST control) | 1.38 fold enrichment (6-mer frequency, TF over GST control) | 1.36 fold enrichment (6-mer frequency, TF over GST control) | 1.3 fold enrichment (6-mer frequency, TF over GST control) | 1.41 fold enrichment (6-mer frequency, TF over GST control)
CGCGCT | 1.25 fold enrichment (6-mer frequency, TF over GST control) | 1.32 fold enrichment (6-mer frequency, TF over GST control) | 1.13 fold enrichment (6-mer frequency, TF over GST control) | 1.13 fold enrichment (6-mer frequency, TF over GST control) | 1.18 fold enrichment (6-mer frequency, TF over GST control) | 1.17 fold enrichment (6-mer frequency, TF over GST control) | 1.1 fold enrichment (6-mer frequency, TF over GST control) | 1.27 fold enrichment (6-mer frequency, TF over GST control) | 1.21 fold enrichment (6-mer frequency, TF over GST control)
TATCAT | 1.25 fold enrichment (6-mer frequency, TF over GST control) | 1.18 fold enrichment (6-mer frequency, TF over GST control) | 1.3 fold enrichment (6-mer frequency, TF over GST control) | 1.13 fold enrichment (6-mer frequency, TF over GST control) | 1.15 fold enrichment (6-mer frequency, TF over GST control) | 1.21 fold enrichment (6-mer frequency, TF over GST control) | 1.13 fold enrichment (6-mer frequency, TF over GST control) | 1.11 fold enrichment (6-mer frequency, TF over GST control) | 1.17 fold enrichment (6-mer frequency, TF over GST control)
